Laboratory results: PubChem BioAssay (Tox21)
Results filed as inconclusive are left out. Active and inactive are the calls of the source. Unless noted, calls come from the whole dose curve; as a rule, active = well fitted curve in the direction sought with a large enough effect in the repeat runs; inconclusive = weak or mixed curves; inactive = no such curve, though single readings can be large; an effect the other way counts as inactive or inconclusive.

What was measured:
[1] = qHTS assay to identify small molecule agonists of the peroxisome proliferator-activated receptor delta (PPARd) signaling pathway - cell viability counter screen (AID 743211); note: nearly all actives have a fitted effect of over 55% in size
Procedure, shortened: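 Multiplexed format: after the 2 h room-temperature LiveBLAzer B/G FRET step, CellTiter-Glo was added to the same wells. Luminescence after 30 min gave cell viability; compound exposure was 17 h at 37C.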

[2] = molecular target: Peroxisome proliferator-activated receptor delta (Homo sapiens) (UniProt Q03181); experiment: qHTS assay to identify small molecule agonists of the peroxisome proliferator-activated receptor delta (PPARd) signaling pathway (AID 743212; calls by dose curve)
Procedure, shortened: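 HEK293H UAS-bla reporter cells, human PPARd system; compounds delivered in DMSO after 5 h plating, then at 37 C. Beta-lactamase FRET read, 2 h RT substrate step.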

[3] = molecular target: Peroxisome proliferator-activated receptor delta (Homo sapiens) (UniProt Q03181); experiment: qHTS assay to identify small molecule antagonists of the peroxisome proliferator-activated receptor delta (PPARd) signaling pathway (AID 743215; active = well fitted inhibition curve with a large enough effect in the signal ratio in the repeat runs, not every such curve was filed as active; the % refers to the signal ratio; note: series mostly up to about 62 µM)
Procedure, shortened: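 Inhibition of L165041-driven (300 nM final) PPARd signaling is scored in HEK293H UAS-bla cells. Exposure lasts 17 h at 37 C; beta-lactamase activity is then read by FRET substrate fluorescence after 2 h at room temperature.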

[4] = molecular target: Bile acid receptor (Homo sapiens) (UniProt Q96RI1); experiment: qHTS assay to identify small molecule antagonists of the farnesoid-X-receptor (FXR) signaling pathway (AID 743217; active = well fitted inhibition curve with a large enough effect in the signal ratio in the repeat runs, not every such curve was filed as active; the % refers to the signal ratio)
Procedure, shortened: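 Antagonist mode against 50 uM (final) chenodeoxycholic acid stimulation in FXR-bla HEK 293T cells, 16 h at 37 °C. Inhibition detected as reduced beta-lactamase activity via LiveBLAzer B/G FRET fluorescence after 2 h at room temperature.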

[5] = qHTS assay to identify small molecule agonists of the farnesoid-X-receptor (FXR) signaling pathway - cell viability counter screen (AID 743218); note: nearly all actives have a fitted effect of over 45% in size
Procedure, shortened: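 Cytotoxicity counter-screen run in parallel, same wells: FXR-UAS-bla HEK 293T cells dosed 16 h at 37 C, viability read by CellTiter-Glo luminescence after 30 min at room temperature.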

[6] = molecular target: Bile acid receptor (Homo sapiens) (UniProt Q96RI1); experiment: qHTS assay to identify small molecule agonists of the farnesoid-X-receptor (FXR) signaling pathway (AID 743220; active = well fitted activation curve with a large enough effect in the signal ratio in the repeat runs, not every such curve was filed as active; the % refers to the signal ratio)
Procedure, shortened: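 Beta-lactamase reporter under UAS control in GeneBLAzer FXR HEK 293T cells (5000/well) measured with LiveBLAzer FRET substrate after 2 h at room temperature. Compound exposure lasted 16 h at 37C.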

[7] = qHTS assay to identify small molecule antagonists of the farnesoid-X-receptor (FXR) signaling pathway - cell viability counter screen (AID 743221; active = well fitted cell-killing curve with a large enough effect in the repeat runs, not every such curve was filed as active; note: nearly all actives have a fitted effect of over 50% in size)
Procedure, shortened: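 CellTiter-Glo, 30 min RT, luminescence; same wells as the LiveBLAzer FRET read. Cells: FXR-UAS-bla HEK 293T. Treatment: compound with chenodeoxycholic acid 50 uM final, 16 h at 37 C.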

[8] = molecular target: Vitamin D3 receptor (Homo sapiens) (UniProt P11473); experiment: qHTS assay to identify small molecule agonists of the vitamin D receptor (VDR) signaling pathway (AID 743222; calls by dose curve)
Procedure, shortened: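 Quantitative HTS agonist-mode screen: compounds in DMSO were pin-transferred onto VDR-bla cells and incubated 16 h at 37C, 5% CO2. Reporter activity was detected with LiveBLAzer B/G FRET substrate after 2 h at room temperature.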

[9] = qHTS assay to identify small molecule agonists of the vitamin D receptor (VDR) signaling pathway - cell viability counter screen (AID 743224); note: series mostly up to about 63 µM; nearly all actives have a fitted effect of over 50% in size
Procedure, shortened: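 Viability is measured in the same wells as the VDR-bla reporter assay: after 16 h compound treatment and 2 h substrate loading, CellTiter-Glo is added and luminescence read 30 min later.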

[10] = qHTS assay to identify small molecule antagonists of the vitamin D receptor (VDR) signaling pathway - cell viability counter screen (AID 743225); note: nearly all actives have a fitted effect of over 50% in size
Procedure, shortened: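 Cytotoxicity toward the VDR-bla HEK 293T line was scored by ATP-based CellTiter-Glo luminescence, read in the wells already used for the beta-lactamase readout after 16 h compound treatment under 3 nM 1-alpha,25-dihydroxyvitamin D3 stimulation.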

[11] = qHTS assay to identify small molecule agonists of the NFkB signaling pathway (AID 1159509; active = well fitted curve in the direction sought with a large enough effect in the signal ratio in the repeat runs, not every such curve was filed as active; the % refers to the signal ratio; note: series mostly up to about 61 µM)
Procedure, shortened: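 NFkB-bla ME-180 cells with a beta-lactamase reporter under an NF-kB response element were plated overnight, treated with compounds in DMSO for 5 hr at 37 C, then loaded with FRET substrate for 1.5 hr at room temperature.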

[12] = qHTS assay to identify small molecule agonists of the NFkB signaling pathway - cell viability counter screen (AID 1159515; calls by dose curve; note: series mostly up to about 61 µM; nearly all actives have a fitted effect of over 55% in size)
Procedure, shortened: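 Multiplexed viability readout: after the 5 hr compound exposure and 1.5 hr FRET substrate step, CellTiter-Glo reagent went into the same NFkB-bla ME-180 wells; ATP luminescence was measured after 30 min at room temperature.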

[13] = qHTS assay to identify small molecule agonists of the endoplasmic reticulum stress response signaling pathway (AID 1159516; active = well fitted activation curve with a large enough effect in the signal ratio in the repeat runs, not every such curve was filed as active; the % refers to the signal ratio)
Procedure, shortened: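 Tox21 10K library screened in quantitative HTS format on ESRE-bla HeLa cells, a beta-lactamase reporter under ER stress response element control; 5 hr treatment, FRET read.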

[14] = qHTS assay to identify small molecule agonists of the endoplasmic reticulum stress response signaling pathway - cell viability counter screen (AID 1159517; calls by dose curve; note: series mostly up to about 61 µM; nearly all actives have a fitted effect of over 50% in size)
Procedure, shortened: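 Cells, HeLa ESRE-bla; density, 1,500/well; dosing, 5 hr at 37 C, 5% CO2; readout, CellTiter-Glo luminescence after 30 min RT.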

[15] = qHTS assay to identify small molecule antagonists of the retinoid-related orphan receptor gamma (ROR-gamma) signaling pathway - cell viability counter screen (AID 1159520); note: nearly all actives have a fitted effect of over 50% in size
Procedure, shortened: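 Cytotoxicity was read from cellular ATP (CellTiter-Glo luminescence) after 16 hr at 37 C with 1 uM doxycycline induction. The inducer was added 2 hr after compound transfer to Tet-on ROR gamma CHO cells.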

[16] = molecular target: Nuclear receptor ROR-gamma (Homo sapiens) (UniProt P51449); experiment: qHTS assay to identify small molecule antagonists of the retinoid-related orphan receptor gamma (ROR-gamma) signaling pathway (AID 1159521)
Procedure, shortened: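 Readout: ONE-Glo luciferase luminescence, 30 min at room temperature. System: Tet-on RORγ CHO, RORE-LUC. Sequence: compound 2 h, doxycycline 1 uM final, 16 h at 37 C.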

[17] = qHTS assay to identify small molecule agonists of the AP-1 signaling pathway (AID 1159526; calls by dose curve)
[18] = molecular target: Vitamin D3 receptor (Homo sapiens) (UniProt P11473); experiment: qHTS assay to identify small molecule antagonists of the vitamin D receptor (VDR) signaling pathway (AID 743223; active = well fitted inhibition curve with a large enough effect in the signal ratio in the repeat runs, not every such curve was filed as active; the % refers to the signal ratio)
Procedure, shortened: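 After VDR-bla cells are plated and left 4 h at 37C, DMSO-dissolved compounds and 3 nM (final) calcitriol agonist are added. Incubation continues 16 h at 37C; FRET beta-lactamase substrate then develops 2 h at room temperature.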

[19] = qHTS assay to identify small molecule agonists of the AP-1 signaling pathway - cell viability counter screen (AID 1159525; calls by dose curve; note: nearly all actives have a fitted effect of over 55% in size)
Procedure, shortened: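 Luminescent ATP readout (Cell Titer Glo, 30 min RT), normalised to DMSO and tetra n-octyl ammonium bromide controls. Cells were ME-180 AP-1-bla in 0.5% dialyzed FBS Opti-MEM, with a 5 h, 37 °C compound exposure.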

[20] = qHTS assay to identify small molecule antagonists of the peroxisome proliferator-activated receptor delta (PPARd) signaling pathway - cell viability counter screen (AID 743213); note: nearly all actives have a fitted effect of over 50% in size
Procedure, shortened: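 Agonist-stimulated (L165041, 300 nM final) HEK293H PPARd UAS-bla cells are exposed to compounds for 17 h at 37 C, and ATP-based luminescence (CellTiter-Glo) from the same wells reports cytotoxicity.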

Measured: Potency

Sequence of Bile acid receptor (Homo sapiens) (Q96RI1 whole entry, looked up): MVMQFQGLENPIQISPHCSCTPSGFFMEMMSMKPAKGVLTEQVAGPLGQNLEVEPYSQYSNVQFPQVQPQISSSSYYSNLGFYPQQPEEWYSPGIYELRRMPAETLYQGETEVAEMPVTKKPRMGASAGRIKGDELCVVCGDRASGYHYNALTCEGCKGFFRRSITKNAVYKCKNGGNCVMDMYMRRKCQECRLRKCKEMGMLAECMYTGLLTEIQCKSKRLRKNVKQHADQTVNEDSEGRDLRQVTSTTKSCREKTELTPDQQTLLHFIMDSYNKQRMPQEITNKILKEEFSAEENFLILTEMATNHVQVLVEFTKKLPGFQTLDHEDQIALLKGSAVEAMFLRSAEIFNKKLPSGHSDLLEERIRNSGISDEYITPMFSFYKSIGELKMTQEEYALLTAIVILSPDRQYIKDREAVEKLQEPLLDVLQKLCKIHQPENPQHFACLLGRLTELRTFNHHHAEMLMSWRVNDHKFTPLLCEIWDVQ
Sequence of Vitamin D3 receptor (Homo sapiens) (P11473 whole entry, looked up): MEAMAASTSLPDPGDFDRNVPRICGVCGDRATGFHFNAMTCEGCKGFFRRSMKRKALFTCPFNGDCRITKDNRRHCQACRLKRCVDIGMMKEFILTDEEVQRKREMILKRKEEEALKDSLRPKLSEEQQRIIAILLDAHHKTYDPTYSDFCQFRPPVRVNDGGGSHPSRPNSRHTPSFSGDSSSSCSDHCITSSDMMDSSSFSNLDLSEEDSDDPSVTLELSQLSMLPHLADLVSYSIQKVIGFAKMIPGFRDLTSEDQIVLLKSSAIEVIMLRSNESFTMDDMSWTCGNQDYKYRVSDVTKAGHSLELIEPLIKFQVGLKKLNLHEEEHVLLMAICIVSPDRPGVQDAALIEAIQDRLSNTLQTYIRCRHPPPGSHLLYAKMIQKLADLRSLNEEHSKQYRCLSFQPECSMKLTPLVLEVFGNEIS
Sequence of Peroxisome proliferator-activated receptor delta (Homo sapiens) (Q03181 whole entry, looked up): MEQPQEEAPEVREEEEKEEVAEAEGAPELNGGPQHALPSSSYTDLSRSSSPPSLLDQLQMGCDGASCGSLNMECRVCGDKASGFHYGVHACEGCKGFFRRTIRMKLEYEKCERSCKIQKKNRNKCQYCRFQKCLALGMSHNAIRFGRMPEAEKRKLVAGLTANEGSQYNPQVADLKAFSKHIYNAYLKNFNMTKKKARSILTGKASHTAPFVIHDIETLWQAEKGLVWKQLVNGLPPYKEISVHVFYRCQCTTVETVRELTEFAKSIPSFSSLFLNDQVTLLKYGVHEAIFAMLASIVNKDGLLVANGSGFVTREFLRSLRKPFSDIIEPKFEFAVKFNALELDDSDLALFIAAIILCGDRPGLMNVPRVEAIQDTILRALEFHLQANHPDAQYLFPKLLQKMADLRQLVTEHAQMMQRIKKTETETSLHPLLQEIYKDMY

CCSC(=O)N(CC)C1CCCCC1
inactive: [1] | [2] | [3] | [4] | [5] | [6] | [7] | [8] | [9] | [10] | [11] | [12] | [13] | [14] | [15] | [16] | [17]

CC1COC2(c3ccccc3Cl)c3cc(Cl)ccc3NC(=O)CN12 (centres undefined)
inactive: [2] | [3] | [5] | [7] | [8] | [18] | [9] | [10] | [11] | [12] | [13] | [14] | [15] | [16] | [19]

O=C(Nc1ccccc1)c1ccccc1I
inactive: [2] | [5] | [7] | [9] | [10] | [11] | [12] | [13] | [14] | [15] | [16] | [19] | [17]

O=C1OC(CCN2CCCCC2)OC1(c1ccccc1)c1ccccc1 (centres undefined)
inactive: [1] | [20] | [4] | [5] | [7] | [8] | [18] | [9] | [10] | [11] | [12] | [13] | [14] | [15] | [16] | [19]

CC(C)COP(=O)(OCC(C)C)OCC(C)C
inactive: [1] | [2] | [20] | [3] | [4] | [5] | [6] | [7] | [8] | [9] | [10] | [11] | [12] | [13] | [14] | [15] | [16] | [17]

ClC(Cl)(Cl)C(Cl)(Cl)Cl
inactive: [20] | [5] | [7] | [8] | [18] | [9] | [10] | [11] | [12] | [13] | [14] | [15] | [16] | [19] | [17]
